# Laboratory results: the supplement of paper PMC4206467
# Test system: Perkinsus marinus PRA240
# Experiment: ATP content (proliferation) relative to DMSO control; higher = more parasite growth (less inhibition)
# Details: 20 µM; 4 days
# Method: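 Perkinsus marinus PRA240 trophozoites (2-5x10^6 cells/ml, 100 µl, 96-well) were exposed once to MMV Malaria Box compounds at 20 µM (0.1% DMSO) in triplicate. ATP content (ATPlite bioluminescence) was read at day 4 post-exposure and normalised to DMSO + cells control wells (100% activity). Compounds were identified by joining plate and well to the Malaria Box list.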
row,SMILES,ATP content [%]
1,O=C(Nc1ccc(-c2nc3ccccc3[nH]2)cc1)c1ccc(Cl)c(Cl)c1,97.8
2,O=C(NC1CCN(Cc2ccccc2)CC1)c1cc(-c2cccnc2)nc2ccc(Cl)cc12,137
3,COc1ccc(C=C2SC(Nc3ccccc3)=NC2=O)cc1,61.4
4,Clc1ccc2[nH]c3c(NCCCN4CCOCC4)ncnc3c2c1,163
5,CCCCC(O)(c1ccc(Cl)cc1)C(CN1CCOCC1)c1ccc(Cl)cc1 (configuration not stated),131
6,CC(C)(C)c1ccc(C(=O)Nc2c3c(nn2-c2cccc(Cl)c2)CSC3)cc1,147
7,O=C(NNc1cc(N2CCCC2)nc(N2CCCC2)n1)c1ccccc1,101
8,COc1ccc2c(c1OC)C(=O)N1c3ccccc3N=C(c3ccc(C)cc3)CC21 (configuration not stated),155
9,COc1nc(Nc2ccc(C(C)C)cc2)nc(OC)n1,125
10,CCCCCCc1cc2cc(-c3nc4ccccc4[nH]3)c(=Nc3ccccc3C)oc2cc1O,121
11,COc1cc(C(=O)Nc2nc3c(cc4c5c(cccc53)CC4)s2)cc(OC)c1OC,89.8
12,CCN(CC)CCn1c(=N)n(CC(O)c2ccc(Cl)c(Cl)c2)c2ccccc21 (configuration not stated),110
13,Cc1c(C)n(Cc2ccc(F)cc2)c2ccc(C(=O)NCc3ccco3)cc12,111
14,O=C(NC1CCN(Cc2ccccc2)CC1)c1cc2nc(-c3ccc(Cl)s3)cc(C(F)(F)F)n2n1,118
15,Cn1c(=O)n(C)c2cc(CNCCNc3ccnc4cc(Cl)ccc34)ccc21,132
16,Nc1ccn(C2O[C@H](CO)[C@@H](O)[C@H]2O)c(=O)n1 (some centres not stated),132
17,O=C(Nc1cccc(-c2nc3ccccc3[nH]2)c1)c1cccc(NC(=O)c2ccco2)c1,126
18,CCCc1c(C)nc2ccc(Br)cc2c1O,58.8
19,Cc1nc2ccccc2c(O)c1CC=C(Cl)Cl,50.4

row,SMILES,ATP content [%]
1,CCOC(=O)c1cnc2c(CC)cccc2c1O,80.1
2,CCN(CC)CCNc1ccnc2cc3ccccc3cc12,107
3,CCN(CC)CCNc1ncnc2c1[nH]c1ccc(Br)cc12,141
4,CCN(CC)CCCNc1nc(-c2ccc(Cl)cc2)nc2ccccc12,99.6
5,Cc1ccc(CSCc2ccc(C(=O)NC3CC3)o2)cc1,54.8
6,CCCCOc1ccc(C(=O)Nc2cc(C)on2)cc1,61.2
7,CC(C)OCc1cc(CN2CCN(c3cccc(Cl)c3)CC2)c(O)c2ncccc12,12
8,COc1ccc2nc(N)nc(C)c2c1,88
9,O=c1nc(C=Cc2ccc(Cl)cc2)oc2ccccc12,22.2
10,CC(C)(C)c1ccc(C(=O)Nc2nc3ccccc3s2)cc1,57
11,CCCCc1c(CCC)c(=N)c2ccccc2n1C,95.4
12,FC(F)(F)c1cccc(Nc2nc3ccccc3nc2Nc2cccc(C(F)(F)F)c2)c1,155
13,Cc1cc(=O)oc2c1ccc1oc(C(=O)c3ccccc3)c(C)c12,154
14,Cc1cc(C)c2nc(N3CCC(C(=O)NCCCN4CCC(N5CCCCC5)CC4)CC3)sc2c1,135
15,CCn1c2c(c(=N)c3c1CCC3)CCCC2,96.7
16,CCC(=O)Nc1nnc(Cc2ccc(OC)c(OC)c2)s1,103
17,Cc1cc(N(C)C)nc(Nc2ccc(NC(=O)Nc3ccccc3)cc2)n1,85.9
18,COc1cc(-c2nc(-c3ccc(Sc4ccccc4)cc3)c(-c3ccccc3)[nH]2)cc(OC)c1O,78.3
